From PubChem BioAssay
Shown are actives, neighbours in structure and some others; about 6.6% of the full set was active somewhere.
HT1080-NT tox: kills 2HG-producing HT-1080-NT fibrosarcoma cells. hit rate 1.6% among 360,000. AID 686970. HT-1080-NT fibrosarcoma viability, CellTiter-Glo ATP luminescence, 48 h. Potency, µM (highest dose often 46.1 µM), for the others: top-dose activity, negative = less viability, actives largely listed as cytotoxic;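 note: NT is the 2HG producing partner of a matched IDH1 knockdown line; 0% = DMSO-treated cells and -100% = media-only wells without cells; nearly all actives have a fitted effect of over 55% in size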
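HT-1080-NT; 750 cells/well; 5% FBS RPMI; 48 h compound, 37 degrees C; CellTiter-Glo luminescence; curve fitting and curve-class assignment.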
KB-3-1 tox: kills parental KB-3-1 adenocarcinoma cells. hit rate 1.4% among 400,000. Potency, µM (top dose mostly 46.1 µM), most hits filed as cytotoxic. KB-3-1 viability, CellTiter-Glo ATP luminescence, 72 h. AID 1347075; note: % is set by controls: 0 for no effect and ±100 for the full control effect; nearly all actives have a fitted effect of over 60% in size
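KB-3-1 parental drug-naive adenocarcinoma cells in DMEM/10% FBS, incubated 72 h at 37 C with pin-transferred compounds across a concentration series. Viability by CellTiter-Glo luminescence; concentration-response curves fitted after normalization.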
HepG2 tox: kills HepG2 cells in TGF-b inhibitor counter-screen | HepG2 CAGA-GFP viability, ATP luminescence, 18 h | Potency, µM (highest dose often 46.1 µM), for the others: top-dose activity change, negative = cytotoxicity, usual class: cytotoxic | hit rate 0.76% among 410,000 | AID 588856
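CellTiter-Glo luminescence gave cytotoxicity after 18 hours at 37 degrees C. The cells were HepG2 CAGA-GFP in 1% FBS DMEM, stimulated with 500 pg/mL TGF-beta after compound addition. %Activity was normalised to no-cell wells (complete cell-killing) and DMSO (no toxicity), and curves were fitted and classified.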
TGFb inhibitor: blocks TGF-b signaling | Potency, µM (titrated, usually from 46.1 µM), without a hit: top-dose activity, negative = inhibition, usual class: inhibitors | AID 588855 | hit rate 1.2% among 410,000 | HepG2 CAGA-GFP TGF-b/SMAD3 reporter, GFP fluorescence, 18 h; TGF-beta stimulated, 500 pg/mL final; note: % is set by controls: 0 for no effect and ±100 for the full control effect; nearly all actives have a fitted effect of over 65% in size
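Cell-based qHTS in HEPG2 carrying a CAGA-GFP Smad reporter; compounds added before 500 pg/mL final TGF-beta, 18 h incubation at 37 degrees C, GFP fluorescence quantified per cell by imaging cytometry.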
KB-V1 cytotox: kills drug-selected multidrug resistant KB-V1 cells | KB-V1 MDR cells viability, CellTiter-Glo, 72 h | Potency, µM (series often up to 46.1 µM), hits mostly cytotoxic | hit rate 3.4% among 400,000 | AID 1347076; note: % is set by controls: 0 for no effect and ±100 for the full control effect; nearly all actives have a fitted effect of over 60% in size
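qHTS viability screen in drug-selected KB-V1 MDR cells: 72 h compound treatment at 37 degrees C, ATP luminescence end point.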
HT1080 IDH1KD tx: HT-1080 IDH1 knockdown cell toxicity (counter line); HT-1080 IDH1 knockdown viability, ATP luminescence, 48 h; Potency, µM (series often up to 46.1 µM), without a hit: top-dose activity, negative = toxicity, most hits filed as cytotoxic; hit rate 2% among 360,000; AID 686971;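 note: 0% = DMSO wells and -100% = cell-free medium wells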
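Luminescent ATP read-out (CellTiter-Glo, 10 min at room temperature) after 48 h compound exposure at 37 °C gave viability of IDH1-knockdown HT-1080 cells. Activity was normalised to DMSO and cell-free wells, then fitted as concentration-response curves.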
Numbers without * were called inactive; i = inactive; ? = inconclusive; . = no result given; ! = not active in a repeat. Calls come from the whole dose curve; as a rule, active = well fitted curve in the direction sought with a large enough effect; inconclusive = small, poorly fitted or top-dose-only effect, or another doubt; inactive = no such curve, though single readings can be large; an effect the other way counts as inactive or inconclusive. Potency is the fitted concentration of half-maximal effect.

SMILES	HT1080-NT tox	KB-3-1 tox	HepG2 tox	TGFb inhibitor	KB-V1 cytotox	HT1080 IDH1KD tx
COc1cc(C(=O)NNC(=O)c2ccc3c(c2)OCCO3)cc(OC)c1OC	0%	i	1%	8%	i	-2%
O=c1[nH]c(CN2CCN(c3ccc(O)cc3)CC2)nc2scc(-c3ccc(Cl)cc3)c12	?	?	1%	?	i	21µM*
Fc1ccc(Nc2nc(NCc3ccccc3)nc3ccsc23)cc1	21µM*	i	13µM*	?	?	-25%
O=C(CCCOc1ccccc1)Nc1cccc(S(=O)(=O)N2CCCCC2)c1	0%	i	-27%	?	i	0%
O=C1c2cccc3cccc(c23)C(=O)N1CC1CCN(CC(O)COc2ccc3ccccc3c2)CC1 (stereo not given)	18µM*	?	16µM*	?	i	15µM*
COc1cc(/C=C2\SC(=Nc3ccccc3OC)NC2=O)ccc1O	4.1µM*	18µM*	-20%	16%	?	7.3µM*
CC1CCN(C(=S)Nc2ccc(SC(F)F)cc2)CC1	-1%	i	-54%	-22%	i	8%
O=C(NCCc1cccnc1)c1cc(COc2ccc(F)cc2F)on1	?	i	-12%	-6%	i	?
CS(=O)(=O)Nc1ccc(C(=O)CSc2nnc(C3CC3)n2C2CC2)cc1	5%	i	7%	?	i	3%
CCc1ccc(NC(=O)c2sc3nc(C)nc(N4CCN(c5ccccn5)CC4)c3c2C)cc1	7%	i	-8%	29%	?	10%
CCOc1ccc(OCc2ccc(C(=O)NN=Cc3ccc[nH]3)cc2)cc1	0.65µM*	2.3µM*	-17%	-20%	i	?
O=c1cc(C=NNc2ccccc2)[nH]c(=O)[nH]1	-8%	i	-12%	-2%	i	4%
Cc1ccc(C(=O)COC(=O)c2nc(Cl)ccc2Cl)cc1	7%	?	2%	12%	i	4%
CC(C)=C[C@@H]1C[C@H](C)[C@H]2CC[C@H](C)c3c(O)c(O)c(C)c1c32	-1%	i	-42%	-10%	i	-4%
CC(NC(=O)c1cc2sccc2n1C)c1ccc2c(c1)OCCO2 (stereo not given)	-1%	?	6%	-2%	21µM*	-11%
Clc1cccc(Cl)c1/C=N/Nc1c(Cl)cncc1Cl	2.3µM*	4.6µM*	-1%	-7%	?	5.2µM*
CCOc1c(Br)cc(CNC2CCCCCCC2)cc1OC	-15%	?	11µM*	?	?	-17%
COc1ccc2cc(C3(C)NC(=O)N(CC(=O)NCCC4=CCCCC4)C3=O)ccc2c1 (stereo not given)	-12%	i	-8%	0%	16µM*	-11%
N#Cc1ccc(C(=O)NCc2ccc3c(c2)CCN3C(=O)c2ccc(F)cc2)cc1	.	i	0%	2%	i	.
C[C@@H]1C(c2cccc(Cl)c2)=NN(c2ccc(Br)cc2)[C@H]1C(=O)N1CCOC1=O	?	i	-30%	10µM*	i	?
COc1ccccc1Cc1c(-c2ccco2)nc2ccc(Br)cn12	?	i	-93%	?	i	?
COc1ccc(C)cc1Nc1n[n+](-c2ccccc2)c(-c2c(Cl)cccc2Cl)s1	?	?	13µM*	?	?	?
COc1ccccc1NC(=O)CN1C(=O)C2(SCC(=O)N2c2ccc(F)c(F)c2)c2ccccc21 (stereo not given)	.	?	-25%	14%	i	.
CCC(C(=O)NC1CCCC1)N(C(=O)Cn1nnc(-c2ccc(C)o2)n1)c1ccc(OC)cc1 (stereo not given)	-18%	i	-11%	2%	?	-7%
CC(=O)c1cccc(NC(=O)c2sc(-n3nc(C)c(Cc4ccc5c(c4)OCO5)c3C)nc2C)c1	.	.	-4%	?	.	.
SMILES	HT1080-NT tox	KB-3-1 tox	HepG2 tox	TGFb inhibitor	KB-V1 cytotox	HT1080 IDH1KD tx
CCn1ccc2cc(S(=O)(=O)N3CCC(C(=O)NCCc4ccccc4Cl)CC3)ccc21	.	i	-9%	-27%	i	.
COc1cc(-c2nnc(SCC(=O)c3cc(C)n(CC4CCCO4)c3C)o2)cc(OC)c1OC (stereo not given)	-2%	i	-23%	-2%	18µM*	-6%
Clc1cccc(Cc2c(-c3ccco3)nc3c4ccccc4ccn23)c1	?	i	.	.	?	?
CCCOc1ccc(C2C(=O)N(C3CCC(C)CC3)CC(=O)N2Cc2cccc(OC)c2)cc1OC (stereo not given)	.	.	-2%	0%	.	.
CCCCc1ccc(C(=O)COC(=O)c2ccc3nc(C)c(C)nc3c2)cc1	.	?	-1%	-2%	i	.
COc1ccc(-n2nc3c(c2NC(=O)c2c(-c4ccccc4Cl)noc2C)CS(=O)(=O)C3)cc1	-4%	i	-27%	-19%	9.2µM*	0%
Cc1ccc2cc(CN(CCc3ccccc3)C(=S)NCCCN(C)C)c(=O)[nH]c2c1	26µM*	i	-89%	?	i	?
COc1ccc(C(=O)c2cc([N+](=O)[O-])ccc2N2CCOCC2)cc1	?	1.8µM*	-23%	?	0.52µM*	0.15µM*
CCc1cc(=S)n2c([nH]c3ccccc32)c1C#N	?	?	-41%	7.9µM*	5.8µM*	?
CCN(C(=O)Cn1ncc2c(=O)oc3ccc(C)cc3c21)c1cc(OC)ccc1OC	.	i	-4%	-16%	i	.
Cc1cccc(C(=O)N2CCc3cc(CNC(=O)c4ccc(Br)o4)ccc32)c1	.	.	-19%	?	.	.
C[C@@H](c1ccccc1)N1C[C@@H](COCc2ccccc2)Oc2cc(N3CC[C@@H](N(C)C)C3)ccc2S1(=O)=O	18µM*	?	.	.	?	23µM*
COc1cccc(CNC(=O)CN2C(=O)N(c3c(C)cccc3C)S(=O)(=O)c3ccccc32)c1OC	.	i	-32%	0%	?	.
COc1ccccc1NC(=O)Nc1nc(C(N)Cc2ccccc2)cs1 (stereo not given)	23µM*	i	-62%	?	i	?
CCOC(=O)C1=C(CN2CCN(c3ccc(Cl)cc3)CC2)NC(=O)NC1c1ccc(F)cc1 (stereo not given)	.	?	-39%	16µM*	?	.
O=C(Oc1csc(=S)n1C(=O)c1ccccc1)c1ccccc1	2%	i	-14%	-1%	i	2%
CC(=O)N1CCN(CC(=O)Nc2ccc(C)c(S(=O)(=O)N(C)C)c2)CC1	23%	i	-4%	-2%	i	19%
Cc1ccc2nc(NC(=O)CN(C)S(=O)(=O)c3cccc4nsnc34)sc2c1	?	?	-6%	-3%	?	8.2µM*
O=C(NC(=S)Nc1ccc(S(=O)(=O)N2CCCCC2)cc1)c1cccs1	-8%	?	-13%	?	3.3µM*	-5%
